Consider 34 molecules from PubChem BioAssay (Tox21).

Unmarked numbers belong to inactive results. Active and inactive are the calls of the source. Calls follow the shape of the dose curve; as a rule, active = well fitted activation curve with a large enough effect in the repeat runs; inconclusive = weak or mixed curves; inactive = flat fitted curve, though single readings scatter.

The target of this test is KiSS-1 receptor (Homo sapiens) (UniProt Q969F8). The experiment in a line: Human kisspeptin (KISS1R) small molecule agonists, calcium flux assay in KISS1R-HEK293 cells (AID 1920064). To be noted: KISS1R-HEK293, calcium flux fluorescence, agonist; series mostly up to 76.8 µM. The procedure, abridged:
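After overnight (18 h) culture at 37 C/5% CO2, human KISS1R-HEK293 cells received calcium dye for 1 h, then test compound; emission at 540 nm (excitation 480 nm) was tracked for 3 min.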
For orientation: A change in cytosolic calcium serves as a functional read-out for many receptors and channels.
% is scaled to controls: 0 for no effect and ±100 for the full control effect.

Sequence of KiSS-1 receptor (Homo sapiens) (Q969F8 whole entry, looked up): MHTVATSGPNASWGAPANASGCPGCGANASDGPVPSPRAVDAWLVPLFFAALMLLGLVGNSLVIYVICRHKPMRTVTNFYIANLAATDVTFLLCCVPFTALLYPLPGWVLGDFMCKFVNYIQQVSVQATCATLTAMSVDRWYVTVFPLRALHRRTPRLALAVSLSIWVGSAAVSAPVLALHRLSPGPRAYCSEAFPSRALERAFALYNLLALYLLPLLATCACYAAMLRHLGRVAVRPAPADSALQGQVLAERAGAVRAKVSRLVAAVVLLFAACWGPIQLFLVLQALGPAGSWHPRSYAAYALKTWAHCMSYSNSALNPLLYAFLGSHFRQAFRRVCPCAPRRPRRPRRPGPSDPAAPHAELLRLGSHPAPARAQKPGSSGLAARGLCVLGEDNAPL

Consider `CC(=O)O[C@@H]1CC2CCC1(C)C2(C)C` (some centres undefined), for which the outcome was inactive.
In the case of `CN1Cc2cc(C(=O)N3CCC(C4CCNCC4)CC3)ccc2N[C@@H](CC(=O)O)C1=O`, the result was inactive.
Still for that read-out and setting: with `Cc1cn([C@@H]2O[C@H](CO)[C@@H](O)[C@@H]2F)c(=O)[nH]c1=O` the entry was “inactive”; with `CCC(=O)Oc1ccc2c(c1)CC[C@@H]1[C@@H]2CC[C@@]2(C)[C@H]1C[C@@H](OC(=O)CC)[C@@H]2OC(=O)CC`, “inactive”.
Consider `O=C1[C@H](CC[C@H](O)c2ccc(F)cc2)[C@@H](c2ccc(O)cc2)N1c1ccc(F)cc1`, for which the result was inactive.
In the case of `N[C@H](C(=O)O)[C@@H](O)c1ccc(O)c(O)c1`, the result was inactive.
Regarding `CCCCc1ccc2c(n1)[C@@H](c1ccc(OC)cc1C[C@H](C)C(=O)O)[C@H](C(=O)O)[C@H]2c1ccc2c(c1)OCO2`, the outcome was inactive.
With `CC1=CCC2C(C1)C2(C)C` (centres undefined), the outcome was inactive.
`O=C(O)c1cc(Cl)cc([N+](=O)[O-])c1Cl`: the outcome was inactive.
Same read-out and setting: under `CC(C)Nc1cccnc1N1CCN(C(=O)c2cc3cc(NS(C)(=O)=O)ccc3[nH]2)CC1` stands “inactive”; under `CCOC(=O)CC`, “inactive”.
Regarding `CS(=O)(=O)c1ccc(-c2cn3ccccc3n2)cc1`, the outcome was inactive.
Regarding `COc1ccc(N)c([N+](=O)[O-])c1`, the result was inactive.
Consider `Cc1c(Cl)cccc1[N+](=O)[O-]`, for which the outcome was inactive.
Turning to `NC(CO)C(=O)NNCc1ccc(O)c(O)c1O` (centres undefined), the result was inactive.
For the molecule `COc1ccc(OC)c(NC(=O)CC(C)=O)c1`, the outcome was inactive.
Consider `C/C(=N/NC(=O)c1ccncc1)C(=O)O`, for which the outcome was inactive.
For `CCCCC(CC)COC(=O)CC#N` (centres undefined), the outcome was inactive.
Turning to `O=C(O)C(O)[C@H](O)[C@@H](O)[C@H](O)[C@H](O)CO` (some centres undefined), the outcome was inactive.
Turning to `CCCCC1CCCCC(=O)O1` (centres undefined), the result was inactive.
Same read-out and setting: under `CCCCCO` stands “inactive”; under `Nc1ccc(NC(=O)c2ccc(N)cc2)cc1`, “inactive”; under `CC(C)=CC1CC(C)CCO1` (centres undefined), “inactive”.
With `O=S(=O)(O)CCO`, the outcome was inactive.
`O=C=NCc1cccc(CN=C=O)c1`: the activation is 0.462% [at 15.8 µM].
For `CCN(CC)CCNC(=O)c1cc(S(C)(=O)=O)ccc1OC`, the outcome was inactive.
`S=c1[nH][nH]c(=S)s1`: the outcome was inactive.
Take `CC(C)=CCC[C@@](C)(O)[C@H]1CC=C(C)CC1`: the outcome was inactive.
Take `CCCCCCCCCC=O`: the result was inactive.
Consider `CCN(O)CC`, for which the outcome was inactive.
The same measure, in the same setting: with `Cc1cccc(C)c1OCC(C)N` (centres undefined) the entry was “inactive”.
For `CC(=O)SC[C@@H](Cc1ccccc1)C(=O)NCC(=O)OCc1ccccc1`, the outcome was inactive.
`CC(C)(O)c1ccccc1CC[C@@H](SCC1(CC(=O)O)CC1)c1cccc(/C=C/c2ccc3ccc(Cl)cc3n2)c1`: the outcome was inactive.
Still for that read-out and setting: with `COc1cc(S(=O)(=O)O)c(C)cc1N=Nc1c(O)ccc2cc(S(=O)(=O)O)ccc12` the entry was “inactive”.
